# Compound activity from PubChem.
# Hits are enriched below; roughly 4% of the tested compounds scored in any of these assays.
# TRHR PAM: TRH receptor (human) allosteric enhancement; 0.66% of 360,000 active; P34981; enhancement, % at 2 µM; TRHR cells, fluo-8 calcium fluorescence, EC20 TRH enhancement; AID 493056; in the data active = enhancement above about 30%
# Target sequence (P34981 whole entry, looked up): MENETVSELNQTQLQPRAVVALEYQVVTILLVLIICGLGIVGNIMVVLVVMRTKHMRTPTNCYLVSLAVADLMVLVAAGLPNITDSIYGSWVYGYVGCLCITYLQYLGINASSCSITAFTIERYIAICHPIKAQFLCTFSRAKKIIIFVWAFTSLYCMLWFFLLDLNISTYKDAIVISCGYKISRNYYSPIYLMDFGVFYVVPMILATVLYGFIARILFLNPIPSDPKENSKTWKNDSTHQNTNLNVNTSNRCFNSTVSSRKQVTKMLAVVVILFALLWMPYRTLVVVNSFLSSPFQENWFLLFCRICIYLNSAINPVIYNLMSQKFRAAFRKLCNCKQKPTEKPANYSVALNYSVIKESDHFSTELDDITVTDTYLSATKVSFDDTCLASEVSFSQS
#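 TRHR-expressing cells loaded with fluo-8 calcium dye were read kinetically (ex 480/em 530) during compound addition, then stimulated with an EC20 of TRH (10 nM final). Enhancement of the Gq-mediated intracellular calcium response was scored.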
# D1 PAM: potentiators of human D1 dopamine receptor; HEK293 TREx D1 cells, calcium flux, dopamine EC20 potentiation; potentiation, % at 10 µM; 0.036% of 360,000 active; AID 504651; in the data active = potentiation above about 30%
# D1 antagonist: blocks dopamine activation of the human D1 receptor; 3.2% of 360,000 active; activity change, negative = inhibition, % at 10 µM; P21728; HEK293 TREx D1 cells, calcium flux, dopamine EC80; stronger effect = lower value; AID 504652; in the data active = activity change below about -30%
#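 Calcium flux readout: force-coupled, inducible Hek293 Trex D1 line, cells induced overnight at 30 C with tetracycline, dye-loaded 30–90 min at RT. Antagonism scored against EC80 dopamine challenge given 180 s after compound.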
# Glioma ERSR ind: induces the endoplasmic reticulum stress response in human glioma cells. U87-MG GRP78 promoter luciferase reporter, 16 h. Potency, µM, actives largely listed as activators. 0.02% of 420,000 active. AID 602332; active = well fitted activation curve with a large enough effect; note: series mostly up to about 76 µM; nearly all actives have a fitted effect of over 35% in size
#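 Stably transfected U87-MG glioma cells carrying a GRP78-based luciferase sensor; 16 h compound incubation. Luminescence end-point read 10 min after Bright-Glo addition at room temperature.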
# D1 agonist: agonists of human D1 dopamine receptor; P21728; HEK293 T-REx D1 cells, calcium flux, agonist mode; activation, % at 2 µM; 1% of 360,000 active; AID 504660
#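 Inducible HEK293 T-REx D1 cells, force-coupled to calcium signalling, were plated at 4000 cells/well with tetracycline and held overnight at 30 C. After no-wash calcium dye loading, compound-evoked calcium rise over 180 s flagged agonists.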
# TRHR ag: TRH receptor (human) agonism; P34981; TRHR cells, calcium flux fluo-8, FDSS agonist mode; 0.18% of 360,000 active; activation, % at 2 µM
#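 Steps: seed TRHR cells overnight; add fluo-8 no-wash Ca dye, RT 30 min–1.5 h; record 10 s baseline; pin-transfer compounds; monitor fluorescence 1 cycle/s for the agonist window. Calcium increases flag candidate agonists.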
# A number is an active result; n = inactive; x = no result given; ! = repeats disagree. Cut-off read from the data, not from the text of the source, unless noted: active = activation above about 30%; inactive = the rest.
SMILES,TRHR PAM,D1 PAM,D1 antagonist,Glioma ERSR ind,D1 agonist,TRHR ag
CN1CCCCC1CCN1c2ccccc2Sc2ccc(S(C)=O)cc21 (configuration not stated),n,n,-84,n,n,n
OCCN1CCN(CC(O)COc2ccc(Cl)cc2)CC1 (configuration not stated),n,n,n,n,n,n
CCn1ncc(C2=NOC(C(=O)NCc3ccccc3)C2)c1C (configuration not stated),n,n,n,n,n,n
COc1cccc2c1C(=O)c1c(O)c3c(c(O)c1C2=O)C[C@@](O)(C(=O)CO)C[C@@H]3O[C@H]1C[C@H](N)[C@H](O)[C@H](C)O1,n,n,n,n,34.4,n
CCOC(=O)c1c(C)sc(-c2c(-c3cccc(Cl)c3)[nH]c3c2c(=O)n(C)c(=O)n3C)c1O,n,n,n,x,315,169
CCn1c2ccccc2c2cc(CNCc3ccc(OC)cc3OC)ccc21,n,n,n,n,93.9,n
Cc1nnsc1SC(C)C(=O)O (configuration not stated),n,n,-50,n,n,n
Cc1ccccc1NC(=O)CN(C)S(=O)(=O)c1ccc2c(c1)n(C)c(=O)c(=O)n2C,n,n,n,n,n,n
O=C(Nc1ccccc1O)c1ccccc1O,n,n,n,n,n,n
Cc1cccc(/C=C/c2onc(C)c2[N+](=O)[O-])n1,x,x,x,n,x,x
O=C(Nc1cccnc1)c1ccc(F)c(S(=O)(=O)N2CCOCC2)c1,n,n,n,n,n,n
OC(Cc1cccnc1)(Cc1cccnc1)c1cc2ccccc2[nH]1,n,n,n,n,n,n
Cn1nnnc1SCCCNCc1ccc(-c2cccc(Cl)c2)o1,n,n,-57,n,100,n
CCOC(=O)N1CCN(CC(O)COc2ccccc2C(C)C)CC1 (configuration not stated),n,n,n,n,n,n
CC1C(=O)N2CCCc3cc(S(=O)(=O)N4CCN(c5cccc(Cl)c5)CC4)cc1c32 (configuration not stated),n,n,n,n,n,n
COc1ccccc1NC(=O)c1ccc(-c2nn(C)c(=O)c3ccccc23)cc1,n,n,n,n,n,n
Cc1nn(-c2ccc(N3CCOCC3)nn2)c(C)c1CCC(=O)NCc1ccc(F)cc1,34!,n,n,n,n,n
COc1ccc(C)cc1NC(=O)CCN1CC(C)OC(C)C1 (configuration not stated),n,n,-30,n,n,n
O=C(C1CCCN(S(=O)(=O)c2cccc3cccnc23)C1)N1CCN(c2ccc(F)cc2)CC1 (configuration not stated),n,n,-36,n,n,n
O=C(CN1CCCC1)Nc1nc(-c2ccc(Cl)cc2)cs1,x,x,x,n,x,x
CCOc1ccc(-c2nnc3ccc(SCC(=O)Nc4nc5ccccc5s4)nn23)cc1,n,n,n,n,n,n
CC(CC(=O)NCc1ccc(Cl)cc1)c1ccccc1 (configuration not stated),34,n,n,n,n,n
COC(=O)c1ccc(NC(=O)C(=O)c2c[nH]c3ccccc23)cc1,n,n,n,n,n,n
CCN(CC(=O)Nc1c(F)cccc1F)C(=O)c1c(-c2ccccc2Cl)noc1C,x,x,x,n,x,x
CCOC(=O)C1=C(C)OC(N)=C(C#N)C1c1ccc(OC)c(C)c1OC (configuration not stated),n,n,n,n,n,n
SMILES,TRHR PAM,D1 PAM,D1 antagonist,Glioma ERSR ind,D1 agonist,TRHR ag
Cc1nnsc1C(=O)N/N=C/c1ccc2ccccc2c1O,n,n,n,n,138,65
O=S(=O)([O-])CCC[n+]1c(/C=C\Nc2ccccc2)oc2ccc(-c3ccccc3)cc21,n,n,n,x,123,118
C[C@@H](C(=O)Nc1ccc2c(c1)OCCO2)n1nnc2ccccc2c1=O,n,n,n,n,n,n
CC(C)Cn1c(-c2ccc(Br)cc2)c[nH]c1=S,n,n,n,n,43,n
Cc1cc(C)c(OCC(=O)Nc2ccccc2N2CCOCC2)c(C)c1,n,n,n,n,43.8,n
CCCCNC(=S)Nc1ccc(-c2nc3ccc(C)cc3s2)cc1,n,n,-47,n,n,n
CCOC(=O)C1=C(CSc2nc(CC)c(C)cc2C#N)OC(N)=C(C#N)C1c1ccc(OC)cc1 (configuration not stated),n,n,n,n,n,n
CCOC(=O)c1c(NC(=O)CC)sc2c1CCN(Cc1ccccc1)C2,n,n,n,n,n,n
Cc1ccc(S(=O)(=O)N2CCN(Cc3nnc(-c4c(-c5ccccc5)noc4C)o3)CC2)cc1,n,x,-42,n,n,n
COC1=C(OC)C(=O)C(CCCCCCCCCCO)=C(C)C1=O,n,n,-41,n,n,n
